For one assay, the target named is COMMD1. Nature of the assay: pooled miR-30 sensor sort-seq; sequence = guide strand. The following applies: shRNA.
TGATACTTTCTTCTACCTCTGA gave a sensor-assay potency score (higher = more potent) of -0.273.

The sequence TTGCCATCAACTCTCCAGCTCA displayed a sensor-assay potency score (higher = more potent) of -1.2. On to TATAATGGCAACAGGTGTGTGT, for which the sensor-assay potency score (higher = more potent) is 0.267.

On to TTGAGCTGAGTGCCTTGACTGA, for which the sensor-assay potency score (higher = more potent) was -0.799. Take TTCTACCTCTGACAGCGTCTTC: the sensor-assay potency score (higher = more potent) is -0.88. In turn, TTGACTGAGACTTGCCATCAAC returned a sensor-assay potency score (higher = more potent) of -1.5. Turning to TTTCAACAACTCCAACTCCTTC, the sensor-assay potency score (higher = more potent) is -0.622. Same read-out and setting: with TTCTTCTACCTCTGACAGCGTC the figure was -0.845. Sequence TTTTGTCTTGTGGCTCTTCCAG registered a sensor-assay potency score (higher = more potent) of -0.915.

TTTGTCTTGTGGCTCTTCCAGA: the sensor-assay potency score (higher = more potent) is -0.37. In the case of TTTGACCTCATCAAATTCCAAA, the sensor-assay potency score (higher = more potent) was -0.935. On the same count and under the same terms, under TTTGGAAATGACAGCAGCTTGG stands -0.686.

The next assay deals with COMMD8. Described as above. To be noted: shRNA.
On to TTTACATCTAGATGCAGGCTTA, for which the sensor-assay potency score (higher = more potent) was -0.242. TTTTACATCTAGATGCAGGCTT: the sensor-assay potency score (higher = more potent) amounted to 0.949. In the case of TATTTCTCTTGACAGAGCCTGT, the sensor-assay potency score (higher = more potent) is -1.04.

In turn, AATTATTTTGTGAAGAAGCTGC gave a sensor-assay potency score (higher = more potent) of 0.272. TCAACTGCTGAAATATCTCTTC: the sensor-assay potency score (higher = more potent) is -0.0513. Regarding TTCTTTTACATCTAGATGCAGG, the sensor-assay potency score (higher = more potent) is -0.776.

The record behind these values is the OligoGym collection.
Note: reference of the scale not given here.
